Laboratory results: PubChem BioAssay (EPA / NIEHS)
Results filed as inconclusive are left out. Activity calls are given as the source filed them. The calls were made as follows, unless noted: active = hit-call score of the fitted dose curve at least 0.9, where 1 is the maximum; inconclusive = response in the unintended direction; inactive = score below 0.9.

Columns and labels:
[1] = biological target: Estrogen receptor (Homo sapiens) (UniProt P03372); assay: OT_ERa_GFPERaERE_0480: Odyssey Thera (OT) 8-hour HeLa Transcription Induction Assay for Estrogen Receptor (AID 2283381; active = hit-call score of the fitted dose curve at least 0.9, where 1 is the maximum; inactive = score below 0.9)
Estrogen receptor (Homo sapiens), sequence (P03372 whole entry, looked up): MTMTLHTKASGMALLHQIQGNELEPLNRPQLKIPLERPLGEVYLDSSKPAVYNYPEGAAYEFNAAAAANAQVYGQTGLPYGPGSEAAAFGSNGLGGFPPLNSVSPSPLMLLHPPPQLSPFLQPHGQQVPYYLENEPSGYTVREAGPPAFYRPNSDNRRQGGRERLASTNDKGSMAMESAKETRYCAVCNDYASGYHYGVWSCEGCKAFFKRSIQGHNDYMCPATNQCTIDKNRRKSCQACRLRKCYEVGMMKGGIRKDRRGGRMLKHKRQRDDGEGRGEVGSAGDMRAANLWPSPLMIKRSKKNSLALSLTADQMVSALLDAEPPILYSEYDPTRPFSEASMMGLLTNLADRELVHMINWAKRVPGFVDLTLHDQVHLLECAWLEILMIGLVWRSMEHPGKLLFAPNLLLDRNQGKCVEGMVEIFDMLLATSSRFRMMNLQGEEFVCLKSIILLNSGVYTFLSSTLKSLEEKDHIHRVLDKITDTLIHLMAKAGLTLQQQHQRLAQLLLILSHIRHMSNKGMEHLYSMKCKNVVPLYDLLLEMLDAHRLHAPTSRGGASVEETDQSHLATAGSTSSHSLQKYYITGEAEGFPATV
Summary of the method: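 Cells (HeLa) receive compound; after 8 h, reporter fluorescence is imaged and quantified by high-content analysis. Gain-of-signal relative to DMSO gives the endpoint.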

[2] = biological target: Estrogen receptor (Homo sapiens) (UniProt P03372); assay: OT_ERa_GFPERaERE_0120: Odyssey Thera (OT) 2-hour HeLa Transcription Induction Assay for Estrogen Receptor (AID 2283382)
Summary of the method: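 Measures ESR1 pathway reporter gain-of-signal in HeLa cells after a 2-hour treatment, detected as fluorescent protein induction by microscopy, DMSO as baseline.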

[3] = biological target: Retinoic acid receptor RXR-alpha (Homo sapiens) (UniProt P19793); assay: OT_NURR1_NURR1RXRa_1440: Odyssey Thera (OT) 24-hour HEK293T Protein Complementation Assay for Nurr1/retinoid X receptor (RXR) (AID 2283386)
Retinoic acid receptor RXR-alpha (Homo sapiens), sequence (P19793 whole entry, looked up, the tested form may be a part): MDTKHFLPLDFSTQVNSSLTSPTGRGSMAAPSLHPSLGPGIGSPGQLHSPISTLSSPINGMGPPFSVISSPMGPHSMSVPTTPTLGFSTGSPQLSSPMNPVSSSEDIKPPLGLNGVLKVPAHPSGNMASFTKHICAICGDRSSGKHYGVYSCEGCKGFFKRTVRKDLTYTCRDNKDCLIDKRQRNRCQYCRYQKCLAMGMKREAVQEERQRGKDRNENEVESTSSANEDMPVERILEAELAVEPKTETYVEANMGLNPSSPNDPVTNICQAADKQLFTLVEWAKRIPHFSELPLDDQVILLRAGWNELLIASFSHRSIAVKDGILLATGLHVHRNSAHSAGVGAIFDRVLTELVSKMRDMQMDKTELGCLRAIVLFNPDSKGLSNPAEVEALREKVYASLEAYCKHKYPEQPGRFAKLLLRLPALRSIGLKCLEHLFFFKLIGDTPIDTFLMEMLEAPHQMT
Summary of the method: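 Measured as fluorescence from a reconstituted split reporter, this 24 h HEK293T complementation assay scores compound-induced gain of Nurr1/RXRα association relative to DMSO.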

[4] = biological target: Peroxisome proliferator-activated receptor gamma (Homo sapiens) (UniProt P37231); assay: OT_PPARg_PPARgSRC1_0480: Odyssey Thera (OT) 8-hour Protein-Complementation Assay for Peroxisome Proliferator-activated Receptor Gamma / SRC-1 Co-activator (AID 2283387);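 also: nuclear to cytoplasmic split Venus YFP fluorescence ratio reporting PPARg SRC-1 interaction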
Peroxisome proliferator-activated receptor gamma (Homo sapiens), sequence (P37231 whole entry, looked up, the tested form may be a part): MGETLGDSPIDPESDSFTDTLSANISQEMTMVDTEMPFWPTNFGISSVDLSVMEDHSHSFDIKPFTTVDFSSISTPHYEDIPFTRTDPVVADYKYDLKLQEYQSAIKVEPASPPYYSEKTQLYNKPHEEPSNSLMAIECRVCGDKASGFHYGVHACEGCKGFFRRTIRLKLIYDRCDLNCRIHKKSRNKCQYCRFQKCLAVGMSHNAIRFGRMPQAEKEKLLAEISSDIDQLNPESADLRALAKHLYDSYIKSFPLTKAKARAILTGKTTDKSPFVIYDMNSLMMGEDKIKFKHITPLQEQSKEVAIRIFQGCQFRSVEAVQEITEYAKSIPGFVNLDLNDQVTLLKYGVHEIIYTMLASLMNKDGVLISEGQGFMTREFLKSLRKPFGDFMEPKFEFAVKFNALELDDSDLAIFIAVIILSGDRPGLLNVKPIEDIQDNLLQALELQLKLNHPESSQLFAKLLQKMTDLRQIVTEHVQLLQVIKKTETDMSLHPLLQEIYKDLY
Summary of the method: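 Protein-fragment complementation of split Venus YFP reports PPARg/SRC-1 interaction in HEK293T (transfected 48 h before treatment), exposed 8 h. Readout: N/C fluorescence ratio at 488 nm from imaging, Draq5 for segmentation, positive fit relative to DMSO.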

[5] = biological target: Peroxisome proliferator-activated receptor gamma (Homo sapiens) (UniProt P37231); assay: OT_PPARg_PPARgSRC1_1440: Odyssey Thera (OT) 24-hour Protein-Complementation Assay for Peroxisome Proliferator-activated Receptor Gamma/ SRC-1 Co-activator (AID 2283388);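 also: nuclear to cytoplasmic ratio of reconstituted Venus YFP fluorescence in fixed imaged cells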
Summary of the method: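 Readout: nuclear-to-cytoplasmic 488 nm fluorescence ratio, ≥350 cells per image, 8 images per well, after 24 h compound exposure of HEK293T expressing PPARg/SRC-1 split-YFP fusions. Activity fitted in positive direction against DMSO.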

[6] = biological target: Estrogen receptor beta (Homo sapiens) (UniProt Q92731); assay: OT_ER_ERbERb_1440: Odyssey Thera (OT) 24-hour HEK293T Protein-Complementation Assay for Estrogen Receptor-beta/-beta Homodimer (AID 2283380);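 also: fluorescence gain from ER beta LBD homodimer complementation read by laser scanning cytometry; scored as signal increase over DMSO baseline for both agonists and antagonists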
Estrogen receptor beta (Homo sapiens), sequence (Q92731 whole entry, looked up, the tested form may be a part): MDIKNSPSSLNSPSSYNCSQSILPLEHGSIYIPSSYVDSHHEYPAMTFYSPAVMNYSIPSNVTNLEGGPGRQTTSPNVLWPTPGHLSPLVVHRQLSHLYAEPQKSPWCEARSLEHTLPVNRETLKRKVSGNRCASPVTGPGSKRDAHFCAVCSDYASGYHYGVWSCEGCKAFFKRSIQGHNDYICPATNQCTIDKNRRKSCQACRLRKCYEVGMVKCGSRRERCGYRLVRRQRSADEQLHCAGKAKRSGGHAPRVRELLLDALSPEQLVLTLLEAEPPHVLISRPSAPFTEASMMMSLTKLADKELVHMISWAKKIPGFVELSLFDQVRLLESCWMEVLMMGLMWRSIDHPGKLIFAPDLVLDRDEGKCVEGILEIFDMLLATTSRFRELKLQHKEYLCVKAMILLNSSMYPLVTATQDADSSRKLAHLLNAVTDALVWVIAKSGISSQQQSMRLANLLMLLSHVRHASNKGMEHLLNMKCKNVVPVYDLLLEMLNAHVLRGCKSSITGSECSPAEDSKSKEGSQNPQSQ
Summary of the method: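 HEK293T cells stably expressing human ER-beta LBD (aa 310-547) PCA homodimer pair, dosed 24 h; formaldehyde-fixed, Draq5-stained. Readout: increase in nuclear (agonist) or nuclear plus cytoplasmic (antagonist) fluorescence intensity versus DMSO, gain-of-signal fitting.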

[7] = CEETOX_H295R_OHPREG: CeeTox H295R High-throughput Steroidogenesis Assay for OH-Pregnenolone (OHPREG) (AID 2283434; active = hit-call score of the fitted dose curve at least 0.9, where 1 is the maximum; inactive = score below 0.9); conditions: actives raise or lower the signal
Summary of the method: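 Human adrenal H295R cells were prestimulated 48 h with 10 uM forskolin, then exposed 48 h to chemical in 0.1% DMSO. Medium 17alpha-hydroxypregnenolone was quantified by HPLC-MS/MS after MTBE extraction; bidirectional fitting versus DMSO baseline.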

[8] = CEETOX_H295R_OHPROG: CeeTox H295R High-throughput Steroidogenesis Assay for OH-Progesterone (OHPROG) (AID 2283435; active = hit-call score of the fitted dose curve at least 0.9, where 1 is the maximum; inactive = score below 0.9;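 as to AC50: 17alpha-hydroxyprogesterone secreted into medium measured by HPLC-MS/MS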); conditions: actives raise or lower the signal
Summary of the method: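 Secreted 17alpha-hydroxyprogesterone is read by tandem MS from media of forskolin-primed H295R cells dosed with chemical for 48 h. Activity is fitted in both directions against DMSO baseline; cytotoxic concentrations are re-tested diluted.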

[9] = CEETOX_H295R_ESTRADIOL: CeeTox H295R High-throughput Steroidogenesis Assay for Estradiol (AID 2283440; active = hit-call score of the fitted dose curve at least 0.9, where 1 is the maximum; inactive = score below 0.9;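 also: estradiol secreted into medium quantified by LC-MS/MS after dansyl derivatisation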); conditions: actives raise or lower the signal
Summary of the method: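 H295R, 48 h forskolin (10 uM) prestim → 48 h compound, 0.1% DMSO final. Estradiol in medium: MTBE extraction, dansyl chloride derivatization, LC-MS/MS. Fit bidirectional vs DMSO baseline; MTT viability in same wells.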

[10] = CEETOX_H295R_ESTRONE: CeeTox H295R High-throughput Steroidogenesis Assay for Estrone (AID 2283441; active = hit-call score of the fitted dose curve at least 0.9, where 1 is the maximum; inactive = score below 0.9;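 also: estrone secreted into medium measured by LC-MS/MS after dansyl derivatization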); conditions: actives raise or lower the signal
Summary of the method: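 H295R cells; 48 h forskolin (10 uM) prestimulation; 48 h compound exposure, 0.1% DMSO final. Medium estrone: MTBE extraction, dansyl derivatization, HPLC-MS/MS. Bidirectional fit vs DMSO.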

[11] = biological target: Retinoic acid receptor RXR-alpha (Homo sapiens) (UniProt P19793); assay: OT_NURR1_NURR1RXRa_0480: Odyssey Thera (OT) 8-hour HEK293T Protein Complementation Assay for Nurr1/retinoid X receptor (RXR) (AID 2283385)
Summary of the method: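 Compounds are applied to HEK293T cells carrying Nurr1 and RXRα linked to reporter fragments. After 8 h, fluorescence intensity reports heterodimer formation, with DMSO as baseline.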

[12] = CEETOX_H295R_11DCORT: CeeTox H295R High-throughput Steroidogenesis Assay for 11-Deoxycortisol (11DCORT) (AID 2283432; active = hit-call score of the fitted dose curve at least 0.9, where 1 is the maximum; inactive = score below 0.9;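 also: 11-deoxycortisol secreted into the medium measured by LC-MS/MS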); conditions: actives raise or lower the signal
Summary of the method: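 Human adrenal H295R cells were prestimulated with 10 uM forskolin for 48 h, then exposed to test chemical (0.1% DMSO final) for 48 h. Medium 11-deoxycortisol was quantified by MTBE extraction and HPLC-MS/MS; bidirectional fitting relative to DMSO.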

[13] = CEETOX_H295R_CORTIC: CeeTox H295R High-throughput Steroidogenesis Assay for Corticosterone (CORTIC) (AID 2283437; active = hit-call score of the fitted dose curve at least 0.9, where 1 is the maximum; inactive = score below 0.9;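 also: corticosterone secreted into medium quantified by mass spectrometry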); conditions: actives raise or lower the signal
Summary of the method: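 H295R cells were prestimulated 48 h with 10 uM forskolin, then exposed 48 h to test chemical in 0.1% DMSO. Medium corticosterone was MTBE-extracted and quantified by HPLC-MS/MS; bidirectional fit versus DMSO baseline.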

[14] = CEETOX_H295R_CORTISOL: CeeTox H295R High-throughput Steroidogenesis Assay for Cortisol (AID 2283438; active = hit-call score of the fitted dose curve at least 0.9, where 1 is the maximum; inactive = score below 0.9;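 also: cortisol secreted into medium quantified by LC-MS/MS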); conditions: actives raise or lower the signal
Summary of the method: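 Human adrenocortical H295R cells (passage ≤10) received test chemicals for 48 h after forskolin priming. Secreted cortisol was measured by LC-MS/MS.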

[15] = CEETOX_H295R_DOC: CeeTox H295R High-throughput Steroidogenesis Assay for DOC (AID 2283439; active = hit-call score of the fitted dose curve at least 0.9, where 1 is the maximum; inactive = score below 0.9); conditions: actives raise or lower the signal
Summary of the method: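 Secreted DOC was quantified from H295R media by HPLC-MS/MS after 48 h chemical exposure following 48 h forskolin (10 uM) prestimulation. Values were fitted in both directions relative to DMSO, the negative control and baseline.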

[16] = biological target: Bile acid receptor (Homo sapiens) (UniProt Q96RI1); assay: OT_FXR_FXRSRC1_0480: Odyssey Thera (OT) 8-hour HEK293T Protein-Complementation Assay for Farnesoid X receptor/SRC-1 Co-activator (AID 2283383)
Bile acid receptor (Homo sapiens), sequence (Q96RI1 whole entry, looked up, the tested form may be a part): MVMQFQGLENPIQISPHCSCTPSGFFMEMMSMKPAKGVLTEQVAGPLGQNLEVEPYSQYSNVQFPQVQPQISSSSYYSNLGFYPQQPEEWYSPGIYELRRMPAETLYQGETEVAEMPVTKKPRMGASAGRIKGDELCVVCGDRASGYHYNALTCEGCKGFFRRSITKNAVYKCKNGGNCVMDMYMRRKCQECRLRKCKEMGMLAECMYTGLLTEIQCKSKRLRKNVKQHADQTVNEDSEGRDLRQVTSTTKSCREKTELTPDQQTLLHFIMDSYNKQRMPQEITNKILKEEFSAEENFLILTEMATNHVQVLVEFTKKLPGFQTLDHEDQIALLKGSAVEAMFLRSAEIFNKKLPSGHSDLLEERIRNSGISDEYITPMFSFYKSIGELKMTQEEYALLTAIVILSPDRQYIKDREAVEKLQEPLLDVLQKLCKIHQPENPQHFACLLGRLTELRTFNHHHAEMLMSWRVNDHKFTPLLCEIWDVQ
Summary of the method: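 Co-activator recruitment to FXR was measured in living HEK293T cells, where interaction of the two fused partners restored an active fluorescent reporter. Signal gain after 8 h treatment was referenced to DMSO.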

[17] = biological target: Bile acid receptor (Homo sapiens) (UniProt Q96RI1); assay: OT_FXR_FXRSRC1_1440: Odyssey Thera (OT) 24-hour HEK293T Protein-Complementation Assay for Farnesoid X receptor/SRC-1 Co-activator (AID 2283384)
Summary of the method: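 Cell-based binding reporter: interaction of FXR with SRC-1 brings reporter fragments together, giving a fluorescence signal read 24 h after dosing of HEK293T cells.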

Measured: AC50

Cc1cc(C)nc(Nc2ccccc2)n1
inactive: [1] | [2] | [3] | [4] | [5]

CCSC(=O)N1CCCCCC1
inactive: [6] | [3] | [4] | [5] | [7] | [8] | [9] | [10]

CC(C)(C)C(=O)C(Oc1ccc(Cl)cc1)n1cncn1 (stereo unspecified)
active: [12] 58.9 µM | [7] 21.6 µM | [8] 21 µM | [14] 21.2 µM | [9] 21.7 µM | [10] 41.2 µM
inactive: [6] | [2] | [11] | [4] | [5] | [13] | [15]

COP(=S)(OC)Oc1ccc([N+](=O)[O-])c(C)c1
inactive: [6] | [11] | [3] | [4] | [5] | [7] | [13] | [14] | [9] | [10]
active: [16] 21.3 µM | [17] 29.8 µM | [12] 6.36 µM | [8] 2.22 µM | [15] 2.48 µM
